High-throughput results from PubChem BioAssay.
HP1b chromo inh: HP1-beta chromodomain-methylated histone interaction inhibition. P83916. AlphaScreen HP1-beta / biotin-H3K9me3 peptide binding. Potency, µM (highest dose often 114 µM), inactives show at the top dose activity change, negative = inhibition, hits mostly inhibitors. 390,000 tested, 0.56% active. AID 540317; note: nearly all actives have a fitted effect of over 70% in size
Target sequence (P83916 whole entry, looked up): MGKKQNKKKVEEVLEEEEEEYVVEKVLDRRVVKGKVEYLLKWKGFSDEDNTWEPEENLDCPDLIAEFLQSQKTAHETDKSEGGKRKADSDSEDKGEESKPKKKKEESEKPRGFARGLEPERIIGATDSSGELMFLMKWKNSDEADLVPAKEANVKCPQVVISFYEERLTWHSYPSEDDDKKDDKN
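HP1-beta protein (50 nM final) preincubated 30 min at room temperature with biotinylated H3(1-18)K9me3 peptide (50 nM) in PBS pH 7.4, 0.01% Tween-20, then compound added for 30 min. AlphaScreen streptavidin donor/nickel chelate acceptor beads (10 ug/mL final), 30 min dark, luminescence read.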
BAZ2B inh: inhibitors of human BAZ2B bromodomain. Q9UIF8. 360,000 tested, 4.4% active. Potency, µM (titrated, usually from 114 µM), for inactives: top-dose activity change, negative = inhibition, most hits filed as inhibitors. AlphaScreen BAZ2B-H3K14Ac peptide displacement; note: % is set by controls: 0 for no effect and ±100 for the full control effect; nearly all actives have a fitted effect of over 60% in size
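Protein-peptide AlphaScreen: BAZ2B 50 nM, b-H3K14Ac 50 nM, 1x PBS pH 7.4 + 0.01% Tween-20. Preincubation 30 min RT; cpd 30 min RT (top 110 uM); beads 20 min RT, light-protected.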
G9a inh: inhibitors of human histone lysine methyltransferase G9a | AID 504332 | Q96KQ7 | 350,000 tested, 8.8% active | G9a H3K9 monomethylation, AlphaScreen, 2 h | Potency, µM (top dose mostly 102 µM), for inactives: at the top dose activity, negative = inhibition, most hits filed as inhibitors; note: % is set by controls: 0 for no effect and ±100 for the full control effect; nearly all actives have a fitted effect of over 75% in size
Target sequence (Q96KQ7 913-1193 limits assumed): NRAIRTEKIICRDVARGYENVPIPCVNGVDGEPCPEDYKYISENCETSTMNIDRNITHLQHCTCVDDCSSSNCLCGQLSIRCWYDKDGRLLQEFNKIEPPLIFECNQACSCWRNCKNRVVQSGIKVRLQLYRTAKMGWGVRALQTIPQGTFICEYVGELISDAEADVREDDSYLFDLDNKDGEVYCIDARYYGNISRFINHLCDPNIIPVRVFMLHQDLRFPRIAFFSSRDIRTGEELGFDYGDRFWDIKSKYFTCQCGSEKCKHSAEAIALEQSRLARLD
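Chemiluminescent proximity detection of H3K9 monomethylation, read after 10 min bead incubation in the dark. Reaction: 20 nM G9a, 500 nM biotin-H3K9 peptide, 20 uM SAM cofactor, 2 h, room temperature, following 15 min enzyme-compound preincubation.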
JMJD2A Tudor: JMJD2A Tudor domain (human) inhibition; O75164; AlphaScreen JMJD2A-Tudor / H3K4me3 peptide binding; Potency, µM (highest dose often 114 µM), without a hit: top-dose activity change, negative = inhibition, hits mostly inhibitors; 390,000 tested, 4.4% active; AID 504339; note: % is set by controls: 0 for no effect and ±100 for the full control effect; nearly all actives have a fitted effect of over 50% in size
GLS inh: inhibitors of human glutaminase (GLS) | O94925 | GLS enzymatic activity, qHTS titration | Potency, µM (top dose mostly 45.5 µM), inactives show at the highest dose activity change, negative = inhibition, most hits filed as inhibitors | 410,000 tested, 0.21% active | AID 624170; note: % is set by controls: 0 for no effect and ±100 for the full control effect
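Compounds were pin-transferred onto hKGA, after which L-glutamine (1 mM solution) and a detection mix of glutamate oxidase, HRP and Amplex Red were added. Initial and 30 min RT fluorescence reads were collected.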
* marks the source's active call; other numbers are inactive results; u = inconclusive; x = no result given; ! = not confirmed by another sample; [ ] = dose if it differs, or a comment. Shown are actives, neighbours in structure and some others; about 10% of the full set was active somewhere. Calls come from the whole dose curve; as a rule, active = well fitted curve in the direction sought with a large enough effect; inconclusive = small, poorly fitted or top-dose-only effect, or another doubt; inactive = no such curve, though single readings can be large; an effect the other way counts as inactive or inconclusive. Potency is the fitted concentration of half-maximal effect.

SMILES | HP1b chromo inh | BAZ2B inh | G9a inh | JMJD2A Tudor | GLS inh
Cc1cc(NC(=O)CSc2nc3c([nH]c4ccccc43)c(=O)n2-c2ccccc2)no1 | 14%[57 µM] | 2% | 14%[59 µM] | -6% | 4%
Cc1ccc(NC(=O)Cn2c(-c3ccc4c(c3)OCO4)cn(-c3ccccc3)c2=O)cc1 | u | u | u | u | -2%
CC1CCC(N2CC(=O)N(C3CCCCC3)C(c3ccc(Cl)cc3)C2=O)CC1 (stereo not given) | 21% | -4% | -41%[59 µM] | -20% | 6%
Cc1cccc(-n2c(C)c(C)c3c(N)ncnc32)c1 | -26% | -31% | 50µM* | u | 3%
CCCSC1=C(C#N)C(c2cccs2)CC(=O)N1 (stereo not given) | -13% | -21% | u | -10% | 0%
C(=N\Nc1ccccn1)/c1c[nH]c2ccccc12 | -4% | 32µM* | -46% | u | 9%
O=C(O)c1cccnc1SCc1ccccc1Cl | 44% | -7% | x | 1% | 10%
CC(=O)OCCn1c(C)[n+](CCOC(C)=O)c2cc(Cl)c(Cl)cc21 | 15% | -1% | 50µM* | -9% | -4%
O=c1[nH]c2ccccc2c2oc(CCl)nc12 | 13% | -18% | 35µM* | -15% | 13%
COc1ccc(S(=O)(=O)N2CCOCC2)cc1NC(=O)COc1ccc2c(C)cc(=O)oc2c1 | 35% | x | x | -12% | -2%
Cc1ccc(C2=C/C(=C/c3cccnc3)C(=O)O2)c(C)c1 | 76% | 14% | u | 3% | 4%
O=C(COc1cccc(C(F)(F)F)c1)N1CCN(c2ccccc2O)CC1 | 8% | u | -82%[59 µM] | -17% | 20%
CCCCc1nc(SCC(=O)N2CCOCC2)c2c(=O)n(C)c(=O)n(C)c2n1 | 18% | -16% | 4% | -23% | 19%
O=[N+]([O-])c1ccccc1CN1CCN(Cc2c[nH]c3ccccc23)CC1 | u | 50µM* | 32µM* | 10µM* | 7%
CCNc1nc(C#N)nc(NCC)n1 | 21%[57 µM] | x | x | -22%[57.1 µM] | x
CC1=C(\C=C/C(C)=C/C=C\C(C)=C\C(=O)O)C(C)(C)CCC1 | x | x | 10µM* | x | x
COc1cccc(CNC(=O)Cn2c(=O)cc(C(F)(F)F)c3c(C)nn(C)c32)c1OC | 31% | 0% | 3%[59 µM] | 0% | -1%
Cc1ccc(NC(=O)C2CCCN(c3ncnc4c3nc3n4CCCCC3)C2)c(Br)c1 (stereo not given) | 34% | 1% | 0%[59 µM] | 4% | -1%
O=c1sc2ccccc2c(=O)n1Cc1ccccc1F | 143% | 65% | 46% | 52% | 13µM*
CCOc1ccc(NC(=O)CN(C)C2=NS(=O)(=O)c3ccccc32)cc1 | x | x | x | x | 0%
CC1=C(C(=O)Nc2ccc(C)cc2C)C(c2ccc[nH]2)n2ncnc2N1 (stereo not given) | 24%[57 µM] | 5% | 15%[59 µM] | -3% | 5%
CCOc1ccc(NC(=S)NC(=O)/C=C/c2ccc(OC)c(OC)c2)c([N+](=O)[O-])c1 | -25% | -31%[57.1 µM] | 50µM* | u | -1%
O=c1nc2cccc3c2=c(/c1=C(\O)c1ccccc1)c1ccccc1c3=O | 36% | 89µM* | u | -30% | -12%
CSc1ccc(C(=S)N2CCCCCC2)cc1 | 42% | -10% | 32µM* | -18% | 0%
COC1=C(OC)C(=O)c2ccccc2C1=O | x | x | 20µM*! | x | x
COC(=O)c1cccc(N2CCCC2=O)c1 | 19% | -22% | 13% | -1% | 2%
O=[N+]([O-])c1ccc(Cl)c2c1C1C=CCC1C(c1ccccn1)N2 (stereo not given) | u | 45µM* | 20µM* | 40µM* | -2%
CN(C)c1ccc(C=c2c3cc(O)ccc3n3c2cc(-c2ccccc2)[n+]3C)cc1 | 50µM* | x | x | 25µM* | -10%
CC(=O)Nc1cc(OC(C)=O)c2nonc2c1OC(C)=O | 30% | u | u | -19% | 9%
